According to PubChem BioAssay (NCI):
Compounds without any hit were thinned out: in the full panel of roughly 79,000, 15% have a hit. Active and inactive are the calls of the source. Rule as the data show it: active = growth inhibition above about 70%; inactive = the rest.

Experiments:
[1] = NCI Yeast Anticancer Drug Screen. Data for the sgs1 mgt1 strain (AID 161);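 also: 0% = growth of cultures given vehicle only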; conditions: S. cerevisiae sgs1 mgt1 strain, hits give high values
Method in brief: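 Percent growth inhibition was derived by comparing compound-exposed mutant yeast with vehicle-exposed cultures. The strain carries alterations in DNA damage repair.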

[2] = NCI Yeast Anticancer Drug Screen. Data for the CLN2oe strain (AID 163);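 also: 0% = growth of vehicle-only control cultures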; conditions: S. cerevisiae CLN2oe strain, hits give high values
Method in brief: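 Compounds are applied to yeast harbouring a defined cell-cycle control change; reduced growth compared with vehicle-treated controls gives the value.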

[3] = NCI Yeast Anticancer Drug Screen. Data for the cln2 rad14 strain (AID 165);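 also: 0% = growth equal to vehicle treated cultures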; conditions: S. cerevisiae cln2 rad14 strain, hits give high values
Method in brief: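 Readout is yeast growth inhibition versus vehicle-treated controls, using a strain with cln2 and rad14 alterations exposed to compound.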

[4] = NCI Yeast Anticancer Drug Screen. Data for the bub3 strain (AID 167); conditions: S. cerevisiae bub3 mutant strain, hits give high values
Method in brief: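 In this screen, a yeast mutant lacking normal mitotic checkpoint function is challenged with compound. Relative growth versus vehicle gives the inhibition value.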

[5] = NCI Yeast Anticancer Drug Screen. Data for the wt2 strain (AID 169);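 also: 0% = growth of vehicle-treated yeast cultures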; conditions: S. cerevisiae wt2 strain growth inhibition, hits give high values
Method in brief: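 Against vehicle-treated controls, the growth of yeast exposed to each compound was compared, and the inhibition was recorded.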

[6] = NCI Yeast Anticancer Drug Screen. Data for the mlh1 strain (AID 171);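 also: 0% = growth of vehicle-treated control cultures of the same strain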; conditions: S. cerevisiae mlh1 strain growth inhibition, hits give high values
Method in brief: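 Measured: yeast growth. Reference: vehicle-treated controls. Organism: strain with a defined alteration affecting DNA damage repair or cell cycle control, treated with compound.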

[7] = NCI Yeast Anticancer Drug Screen. Data for the sgs1 strain (AID 173);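 also: 0% = growth of vehicle-only control cultures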; conditions: S. cerevisiae sgs1 mutant, hits give high values
Method in brief: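 Each compound was added to cultures of the altered yeast strain. Growth was recorded, and inhibition was derived by comparison with vehicle controls.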

[8] = NCI Yeast Anticancer Drug Screen. Data for the mlh1 rad18 strain (AID 175); conditions: S. cerevisiae mlh1 rad18 strain growth inhibition, hits give high values
Method in brief: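 Genetically defined yeast (DNA repair-deficient) exposed to compounds; growth inhibition determined relative to vehicle.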

[9] = NCI Yeast Anticancer Drug Screen. Data for the rad18 strain (AID 177); conditions: S. cerevisiae rad18 mutant growth inhibition, hits give high values
Method in brief: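 Vehicle-treated cultures served as the baseline for scoring compound-induced growth inhibition in DNA-repair-mutant yeast.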

[10] = at 5.0 µM (retest, dose inferred, filed as 0.5)
[11] = at 50.0 µM (retest, dose inferred, filed as 5.0)

Measured: growth inhibition

COc1ccc(/C=C2\SC(=S)N(/C=C/c3nc4ccccc4[nH]c3=O)C2=O)cc1OC
inactive: [1]; [10] -7% | [1]; [11] 57% | [2]; at 1.2 µM -17% | [2]; at 3.7 µM -11% | [2]; at 11.0 µM 7% | [2]; at 33.0 µM 59% | [3]; [10] -30% | [3]; [11] 26% | [3]; at 50.0 µM 32.5% | [4]; at 1.2 µM 4% | [4]; at 3.7 µM 4% | [4]; [10] -14% | [4]; at 11.0 µM 19% | [4]; at 33.0 µM 52% | [4]; [11] 4% | [5]; at 1.2 µM 1% | [5]; at 3.7 µM 3% | [5]; at 11.0 µM 28% | [6]; at 1.2 µM 1% | [6]; at 3.7 µM 5% | [6]; at 11.0 µM 28% | [7]; at 1.2 µM 5% | [7]; at 3.7 µM 14% | [7]; at 11.0 µM 43% | [8]; [10] -11% | [8]; [11] 33% | [8]; at 50.0 µM 61.6% | [9]; at 1.2 µM 10% | [9]; at 3.7 µM 20% | [9]; at 11.0 µM 39% | [9]; at 33.0 µM 67%
active: [1]; at 50.0 µM 87% | [2]; at 100.0 µM 88% | [4]; at 50.0 µM 70.3% | [4]; at 100.0 µM 85% | [5]; at 33.0 µM 80% | [5]; at 100.0 µM 94% | [6]; at 33.0 µM 76% | [6]; at 100.0 µM 91% | [7]; at 33.0 µM 85% | [7]; at 100.0 µM 94% | [9]; at 100.0 µM 85%
